These results are taken from PubChem BioAssay (NCATS).

Where “and” joins values, the source holds several entries; their conditions need not be identical. Equal entries are not always repeated. Results filed as inconclusive are left out. Calls of active or inactive are those of the source. Unless noted, the call rests on the fitted dose curve; in most records, active means well fitted curve in the direction sought with a large enough effect; inconclusive means small, poorly fitted or top-dose-only effect, or another doubt; inactive means no such curve, though single readings can be large; an effect the other way counts as inactive or inconclusive.

Test [1] can be described thus: Cell Viability - SK-N-SH (AID 435; calls by dose curve; further: potency means the concentration at half of the fitted maximal effect). The settings on record: SK-N-SH neuroblastoma cell viability qHTS. Summed up:
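Human neuroblastoma line, 40 h exposure at 37 °C, ATP quantified via luciferase luminescence; DMSO and 100 uM tamoxifen define 0 and 100% inhibition for AC50 fitting.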

A short description of test [2]: Cell Viability - H-4-II-E (AID 543). Further: nearly all actives have a fitted effect of over 35% in size. Further: potency means the concentration at half of the fitted maximal effect. Summed up:
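qHTS, rat hepatoma H-4-II-E, 1500 cells/well; 40 hr compound exposure, 37 °C; CellTiter-Glo ATP luminescence after 20 min RT; AC50 by standard Hill fit.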

Test [3] can be described thus: Cell Viability - Renal Proximal Tubule (AID 545).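 Further: 0% = DMSO only and -100% = 100 µM tamoxifen; nearly all actives have a fitted effect of over 40% in size.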 The following applies: renal proximal tubule cells viability, primary cells of rat origin; activity change, negative = cytotoxicity: at 91.7 µM (top of the series). Summed up: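 In this qHTS format, normal rat kidney-derived proximal tubule cells in complete culture medium receive compound titrations, then sit 40 hours at 37 °C before luciferase-based ATP quantitation; potency is reported as AC50 from concentration-response curves.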

The nature of test [4]: Cell Viability - LYMP2-001 (AID 921).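 Further: cells exposed to compound for 24 h at 37 °C; nearly all actives have a fitted effect of over 70% in size.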 Further: potency means the concentration at half of the fitted maximal effect. Summed up:
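A lymphoblastoid cell line of human origin was treated with library compounds across a concentration series for 24 hours, and viable cell number was estimated from ATP-driven luciferase light output. Hill modeling gave AC50.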

A short description of test [5]: MultiTox-Fluor Cytotoxicity Assay - LYMP1-001 - Live Cells (AID 947). Further: potency means the concentration at half of the fitted maximal effect.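 On activity change, negative = cytotoxicity: 0% = DMSO only and full inhibition = tetraoctylammonium bromide control.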
Test [6] can be described thus: Cell Viability - LYMP1-003 - Assay at 40 hr (AID 964). Further: nearly all actives have a fitted effect of over 60% in size. Further: potency means the concentration at half of the fitted maximal effect. A digest of the protocol:
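LYMP1-003 lymphoblastoid cells, 2500/well; 5 hr preincubation, 40 hr compound exposure, 37 C; CellTiter-Glo 30 min RT; luminescence; Hill-fit AC50. Positive control tetraoctylammonium bromide.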

The nature of test [7]: Cell Viability - LYMP2-004 (AID 966).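 Further: cells exposed to compound for 24 h; nearly all actives have a fitted effect of over 65% in size.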 Further: potency means the concentration at half of the fitted maximal effect.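 On activity change, negative = cytotoxicity: plate controls were DMSO only for no effect and tetraoctylammonium bromide control for full effect.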 A digest of the protocol:
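Luminescent ATP read-out (CellTiter-Glo, 30 min RT) after 24 hr compound exposure at 37 C; 2500 lymphoblastoid cells/well, complete medium. Decrease in ATP = cytotoxicity; AC50 from standard Hill model.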

The nature of test [8]: Cell Viability - LYMP2-009 (AID 968).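 Further: cells exposed to compound for 24 h at 37 °C; nearly all actives have a fitted effect of over 55% in size.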 Further: potency means the concentration at half of the fitted maximal effect.
Test [9] is described as follows: Cell Viability - LYMP2-015 (AID 971).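 Further: cells exposed to compound for 24 h; nearly all actives have a fitted effect of over 55% in size.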 Further: potency means the concentration at half of the fitted maximal effect. Summed up: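 qHTS cytotoxicity: 2500 cells/well, 5 hr 37 C, compound 24 hr 37 C, CellTiter-Glo 30 min RT, luminescence. Loss of ATP = toxicity; AC50 via standard Hill fit.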
A short description of test [10]: Cell Viability - LYMP2-017 (AID 972).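 Further: cells exposed to compound for 24 hours at 37 °C; nearly all actives have a fitted effect of over 55% in size.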 Further: potency means the concentration at half of the fitted maximal effect. On activity change, negative = cytotoxicity: on the % scale 0 is the no-effect control and ±100 the full control effect. A digest of the protocol: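 Luminescent ATP read-out (CellTiter-Glo, 30 min RT) reports viable cell number. Cells: human lymphoblastoid line, 2500 per well, 5 hr preincubation, 24 hr compound exposure at 37 C. AC50 is derived from qHTS concentration-response data using the standard Hill model.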
Test [11] is described as follows: Cell Viability - LYMP2-019 (AID 973).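 Further: cells exposed to compound for 24 h at 37 °C; nearly all actives have a fitted effect of over 55% in size.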 Further: potency means the concentration at half of the fitted maximal effect.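 On activity change, negative = cytotoxicity: 0% = DMSO alone and full effect = 92 µM tetraoctylammonium bromide.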 Summed up:
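qHTS, 1536-well; 2500 cells/well; 5 hr pre-incubation, 24 hr compound exposure, 37 C; CellTiter-Glo added, 30 min RT; luminescence read; AC50 via standard Hill equation.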

Test [12] can be described thus: Cell Viability - LYMP2-010 (AID 981). Further: potency means the concentration at half of the fitted maximal effect. Summed up: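 qHTS cytotoxicity, 1536-well: 2500 cells/well, 5 hr settle, 24 hr compound at 37 C, CellTiter-Glo 30 min RT, luminescence read. Decrease in ATP = toxicity; AC50 via standard Hill equation. Positive control tetraoctylammonium bromide.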
A short description of test [13]: qHTS assay for small molecule agonists of retinoid X receptor alpha signaling (AID 588544; calls by dose curve). The settings on record: HEK293T RXRa-UAS-bla, beta-lactamase reporter, 18 h; 530 nm emission.
Test [14] has as its target Retinoic acid receptor RXR-alpha (Homo sapiens) (UniProt P19793). The test is described as above.
In test [15] the target is Thyroid hormone receptor beta (Homo sapiens) (UniProt P10828). The experiment in a line: qHTS assay for small molecule antagonists of thyroid hormone receptor beta signaling (AID 588547; active means well fitted inhibition curve with a large enough effect in the signal ratio, with a control signal flat, not every such curve was filed as active; the % refers to the signal ratio;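 further: cells stimulated with 0.4 nM T3 agonist during compound exposure; on the % scale 0 is the no-effect control and ±100 the full control effect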). The settings on record: TR-UAS-bla HEK293, beta-lactamase ratio, antagonist mode, 18 h. Summed up: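 TR-UAS-bla GripTite HEK293 cells in 2% charcoal/dextran FBS medium were preincubated 4 h at 37 C, given compound (0.59 nM to 92 uM) plus 0.4 nM T3 (final) for 18 h, then CCF4 for 2 h at RT; Hill fit gave IC50.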
Thyroid hormone receptor beta (Homo sapiens), sequence (P10828 whole entry, looked up): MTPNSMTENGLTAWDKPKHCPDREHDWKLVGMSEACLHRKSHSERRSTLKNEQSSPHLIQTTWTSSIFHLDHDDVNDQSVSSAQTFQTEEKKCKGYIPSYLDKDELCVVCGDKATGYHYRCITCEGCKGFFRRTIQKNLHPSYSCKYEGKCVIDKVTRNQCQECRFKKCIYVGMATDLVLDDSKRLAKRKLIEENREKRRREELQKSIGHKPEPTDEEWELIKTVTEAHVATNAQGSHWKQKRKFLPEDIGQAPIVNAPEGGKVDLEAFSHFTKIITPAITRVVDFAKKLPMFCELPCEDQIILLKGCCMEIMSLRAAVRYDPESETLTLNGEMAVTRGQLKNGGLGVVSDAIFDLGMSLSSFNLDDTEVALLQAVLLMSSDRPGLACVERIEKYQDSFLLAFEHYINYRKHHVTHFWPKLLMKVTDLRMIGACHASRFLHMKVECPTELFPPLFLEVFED

Test [16] can be described thus: qHTS assay for small molecule disruptors of the mitochondrial membrane potential - 5 hr assay (AID 651755; calls by dose curve; further: nearly all actives have a fitted effect of over 40% in size; further: potency means the concentration at half of the fitted maximal effect). Summed up: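 Seed HepG2 overnight, add compound, incubate 5 hr at 37C and 5% CO2, stain 30 min with Mito-MPS, then measure monomer (490/535 nm) and aggregate (540/590 nm) fluorescence.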
Test [17] in a line: qHTS assay for small molecule agonists of the antioxidant response element (ARE) signaling pathway measured by Nrf2-dependant transcriptional activity (AID 720636; active means well fitted curve in the direction sought with a large enough effect in the repeat runs; an effect the other way counts as inactive or inconclusive;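 further: HepG2 cells with an ARE-driven luciferase reporter; % of control where 0% means no effect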). Summed up: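 Nrf2-dependent transcription is measured in ARE-luc HepG2 cells: compound is applied for 16 hr at 37 C after a 6 hr attachment period, and luciferase activity is quantified by luminescence using ONE-Glo.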

For test [18], the target named is Nuclear receptor subfamily 1 group I member 2 (Rattus norvegicus) (UniProt Q9R1A7). The experiment in a line: qHTS assay for small molecule activators of the rat pregnane X receptor (rPXR) signaling pathway (AID 651751; call rule not given here; further: 0% is about no effect). The following applies: rPXR reporter cells, luciferase (One-Glo), 24 h.
Nuclear receptor subfamily 1 group I member 2 (Rattus norvegicus), sequence (Q9R1A7 whole entry, looked up): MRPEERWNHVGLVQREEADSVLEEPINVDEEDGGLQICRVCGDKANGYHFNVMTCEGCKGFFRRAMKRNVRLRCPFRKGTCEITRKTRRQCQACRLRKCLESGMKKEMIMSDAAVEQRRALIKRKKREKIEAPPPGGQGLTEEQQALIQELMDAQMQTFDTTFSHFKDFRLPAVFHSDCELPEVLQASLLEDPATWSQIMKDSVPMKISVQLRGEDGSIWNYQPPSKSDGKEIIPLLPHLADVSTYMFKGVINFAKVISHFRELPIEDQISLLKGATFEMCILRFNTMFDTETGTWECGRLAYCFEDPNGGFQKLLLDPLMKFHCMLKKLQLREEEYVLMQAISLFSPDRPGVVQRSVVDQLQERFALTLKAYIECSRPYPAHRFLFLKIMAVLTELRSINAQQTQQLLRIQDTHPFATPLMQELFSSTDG
Test [19] in a line: Cell Viability - N2a (AID 540).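 Further: plate controls were DMSO alone for no effect and tamoxifen control for full effect; nearly all actives have a fitted effect of over 45% in size.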 The following applies: N2a mouse neuroblastoma cell viability; activity change, negative = cytotoxicity: at 92.2 µM (top of the series). A digest of the protocol: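 N2a mouse neuroblastoma, 1500 cells/well, 5 hr settle; compound 40 hr, 37 °C; CellTiter-Glo 20 min RT; luminescence; Hill-fit AC50.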
Test [20] in a line: MultiTox-Fluor Cytotoxicity Assay - LYMP1-002 - Dead Cells (AID 960). Further: nearly all actives have a fitted effect of over 60% in size. Further: potency means the concentration at half of the fitted maximal effect. A digest of the protocol: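 Readout: fluorescence at 485/520 from cell-impermeant bis-AAF-R110 cleaved by proteases leaking from damaged cells. LYMP1-002 lymphoblastoid line, 16 hr compound treatment at 37 C, concentration-response in qHTS format; Hill-equation AC50 values.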

Retinoic acid receptor RXR-alpha (Homo sapiens), sequence (P19793 whole entry, looked up): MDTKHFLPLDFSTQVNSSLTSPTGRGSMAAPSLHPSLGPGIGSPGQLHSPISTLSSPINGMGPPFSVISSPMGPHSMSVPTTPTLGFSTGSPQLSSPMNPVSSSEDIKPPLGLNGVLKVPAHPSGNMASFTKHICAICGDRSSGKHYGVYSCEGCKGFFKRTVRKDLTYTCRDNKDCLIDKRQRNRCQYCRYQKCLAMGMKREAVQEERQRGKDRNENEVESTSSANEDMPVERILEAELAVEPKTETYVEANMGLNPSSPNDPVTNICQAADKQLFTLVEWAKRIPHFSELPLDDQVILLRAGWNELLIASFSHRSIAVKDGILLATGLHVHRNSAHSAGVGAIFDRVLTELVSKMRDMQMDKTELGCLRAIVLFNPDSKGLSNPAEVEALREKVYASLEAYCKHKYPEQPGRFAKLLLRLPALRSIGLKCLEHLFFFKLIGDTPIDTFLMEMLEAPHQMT

As for `CCCCC(CC)COP(=O)(OCC(CC)CCCC)OCC(CC)CCCC` (stereo unspecified), in test [1], the Potency is > 92 µM (inactive). Moreover, the Potency entry in test [2], in test [3], in test [4], in [5], in test [6] and in [7] was “inactive” in each case. Further, the Potency entry in test [8], in test [9], in test [10], in test [11], in test [12] and in test [14] was “inactive” each time. Moreover, the Potency entry in [16] and in test [17] was “inactive” throughout. Also, the max response in test [13] is -2.54%; in test [18] it was 1.51% (inactive). The activity change % (negative = inhibition) in test [15] is -23.6% (inactive).
On to `C=CC(=O)OCCCCCCOC(=O)C=C`, for which the Potency in test [1] was 50.2 µM (active); in [2], 39.8 µM (active); in test [4] it was 31.6 µM (active); in test [5], 39.8 µM (active); in test [20], 31.6 µM (active); in test [6] it was 39.8 µM (active). The Potency was 39.8 µM (active) in [7]; 39.8 µM (active) in [8]; 39.8 µM (active) in test [9]; 39.8 µM (active) in [10]; 50.1 µM (active) in test [11]; 39.8 µM (active) in [12]. In addition, the activity change, negative = cytotoxicity in test [19] is -110% (active). In addition, the max response in test [13] is 3.42%; in [18] it was -2.77% (inactive) and -1.84% (inactive). Besides, the Potency entry in test [14], in test [16] and in test [17] was “inactive” in each case. In addition, in test [15], the activity change % (negative = inhibition) is -7.08% (inactive).
As to `Nc1ccccc1O`, the Potency is > 92 µM (inactive) in [1] and 23.7 µM (active) in [16]. In addition, the Potency result in test [2], in test [3], in [5], in test [20], in test [8] and in test [10] was “inactive” each time. For the same molecule, the Potency result in test [11], in [14] and in [17] was “inactive” each time. Also, the max response in test [13] was found to be 23.5%. The activity change % (negative = inhibition) in test [15] was -12.3% (inactive).
On to `CC(C)(C)C(=O)C1C(=O)c2ccccc2C1=O`, for which the Potency in [1] is 20.1 µM (active). In addition, the activity change, negative = cytotoxicity in test [19] is -83% (active). Also, the Potency result in test [3], in test [4], in test [5], in test [20], in [6] and in [7] was “inactive” each time. The Potency entry in test [8], in test [10], in [11], in test [16] and in [17] was “inactive” each time. Moreover, the activity change % (negative = inhibition) in test [15] was 12.3% (inactive). Moreover, in test [18], the max response is -2.46% (inactive).
`Clc1nc2ccccc2nc1Cl`: in test [1], the Potency is > 92 µM (inactive). The activity change, negative = cytotoxicity in [19] is -7.43% (inactive). The Potency entry in [2], in test [3], in [20], in test [6], in [7] and in test [16] was “inactive” each time. Besides, the activity change % (negative = inhibition) in [15] was -2.15% (inactive).
Turning to `O=C(OCC1CO1)C1CCCCC1C(=O)OCC1CO1` (stereo unspecified), in test [19], the activity change, negative = cytotoxicity was 2.77% (inactive). Besides, the Potency in [2] and in test [12] was 50.1 µM (active) throughout. Moreover, the Potency entry in test [3], in test [5] and in [16] was “inactive” each time. For the same molecule, the activity change % (negative = inhibition) in [15] is -2.36% (inactive). For the same molecule, the max response in [18] was 1.33% (inactive).
Consider `O=CC(=O)c1ccccc1`, for which the Potency in [1] was > 92 µM (inactive). In test [19], the activity change, negative = cytotoxicity was 5.07% (inactive). In addition, the Potency result in [2], in test [3], in test [5], in [20], in test [6] and in [11] was “inactive” each time. Further, the Potency entry in test [12], in [14], in test [16] and in test [17] was “inactive” in each case. The max response in test [13] is -0.232%; in test [18], 11.8% (inactive).
In the case of `Cc1cc2nc(N)sc2cc1C`, the Potency in test [1] was > 92 µM (inactive). The Potency result in test [4], in [5], in test [20], in test [6], in [7] and in test [8] was “inactive” each time. Moreover, the Potency result in test [9], in [10], in [11], in [12], in [14] and in [16] was “inactive” throughout. Besides, in test [13], the max response is -11.8%. In addition, in test [15], the activity change % (negative = inhibition) is -0.19% (inactive).
